# Screen size: about 5,500 compounds; about 2,000 (36%) were called active. Roughly 18% stayed inconclusive and do not appear here. The list shows a part of the results. Values without a mark were called inactive. No stated cut-off is given here; in the data, active means normalized growth mostly below about 0.91 (no sharp cut-off); inconclusive means no clear call, values can overlap the other calls; inactive means mostly above about 0.92.
# Test: chemical genetic growth profiling, strain panel (AID 1159580);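 further: tested at 20 µM; growth read once vehicle control cultures reached saturation at 30 °C; 1 = growth at the plate median or of vehicle wells; lower values mean less growth of the strain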
# Conditions: S. cerevisiae deletion strains, growth OD
# [1] = locus YAL040C, strain CLN3, active compounds read low
# [2] = locus YCL061C, strain MRC1 (second series), active compounds read low
# [3] = locus YDR363W, strain ESC2, active compounds read low
# [4] = locus YER002W, strain NOP16, active compounds read low
# [5] = locus YMR307W, strain GAS1, active compounds read low
# [6] = locus YNL153C, strain GIM3, active compounds read low
# [7] = locus YNL175C, strain NOP13, active compounds read low
# [8] = locus YNL197C, strain WHI3, active compounds read low
# [9] = locus YNL224C, strain SQS1, active compounds read low
# [10] = locus YOR083W, strain WHI5 (second series), active compounds read low
# [11] = locus YPL055C, strain LGE1, active compounds read low
smiles,measurement,setting,value
Nc1ncnc2c1ncn2C1CCCO1 (centres undefined),normalized growth,"locus YAL013W, strain DEP1, active compounds read low",1.03
same,normalized growth,[1],1.03
same,normalized growth,[2],0.997
same,normalized growth,[3],1.02
same,normalized growth,[4],0.967
same,normalized growth,"locus YJR075W, strain HOC1, active compounds read low",1.02
same,normalized growth,[5],1
same,normalized growth,[6],0.989
same,normalized growth,[7],0.986
same,normalized growth,[8],0.967
same,normalized growth,[9],1
same,normalized growth,[10],0.977
same,normalized growth,[11],1.02
O=C1c2cccc3c(Sc4ccccc4)ccc(c23)C(=O)N1NCCO,normalized growth,"locus YAR019C, strain CDC15, active compounds read low",0.921
same,normalized growth,"locus YBL105C, strain PKC1, active compounds read low",0.926
same,normalized growth,"locus YBR135W, strain CKS1, active compounds read low",0.92
same,normalized growth,"locus YBR136W, strain MEC1, active compounds read low",0.929
same,normalized growth,"locus YBR160W, strain CDC28, active compounds read low",0.922
same,normalized growth,"locus YDL017W, strain CDC7, active compounds read low",0.929
same,normalized growth,"locus YDL028C, strain MPS1, active compounds read low",0.924
same,normalized growth,"locus YDL101C, strain DUN1, active compounds read low",0.916
same,normalized growth,"locus YDL108W, strain KIN28, active compounds read low",0.929
same,normalized growth,"locus YDL132W, strain cdc53, active compounds read low",0.941
same,normalized growth,"locus YDL214C, strain PRR2, active compounds read low",0.861
same,normalized growth,"locus YDR052C, strain DBF4, active compounds read low",0.941
same,normalized growth,"locus YDR054C, strain cdc34, active compounds read low",0.936
same,normalized growth,"locus YDR226W, strain ADK1, active compounds read low",0.952
same,normalized growth,"locus YDR477W, strain SNF1, active compounds read low",0.853
same,normalized growth,"locus YER123W, strain YCK3, active compounds read low",0.855
same,normalized growth,"locus YER133W, strain GLC7, active compounds read low",0.908
same,normalized growth,"locus YFL009W, strain cdc4, active compounds read low",0.912
same,normalized growth,"locus YFL029C, strain CAK1, active compounds read low",0.911
same,normalized growth,"locus YFR003C, strain YPI1, active compounds read low",0.923
same,normalized growth,"locus YFR019W, strain FAB1, active compounds read low",0.897
same,normalized growth,"locus YFR028C, strain CDC14, active compounds read low",0.938
same,normalized growth,"locus YGR040W, strain KSS1, active compounds read low",0.859
same,normalized growth,"locus YGR052W, strain FMP48, active compounds read low",0.83
same,normalized growth,"locus YGR092W, strain DBF2, active compounds read low",0.734
same,normalized growth,"locus YHR030C, strain SLT2, active compounds read low",0.577 (active)
same,normalized growth,"locus YHR079C, strain IRE1, active compounds read low",0.84
same,normalized growth,"locus YHR082C, strain KSP1, active compounds read low",0.8
same,normalized growth,"locus YHR205W, strain SCH9, active compounds read low",0.857
same,normalized growth,"locus YIL147C, strain SLN1, active compounds read low",0.921
same,normalized growth,"locus YJL095W, strain BCK1, active compounds read low",0.771
same,normalized growth,"locus YJL128C, strain PBS2, active compounds read low",0.816
same,normalized growth,"locus YJL157C, strain FAR1, active compounds read low",0.896
same,normalized growth,"locus YJR016C, strain ILV3, active compounds read low",0.921
same,normalized growth,"locus YJR066W, strain TOR1 (second series), active compounds read low",0.93
same,normalized growth,"locus YJR066W, strain TOR1, active compounds read low",0.805
same,normalized growth,"locus YKL048C, strain ELM1, active compounds read low",0.831
same,normalized growth,"locus YKL067W, strain YNK1, active compounds read low",0.861
same,normalized growth,"locus YKL101W, strain HSL1, active compounds read low",0.804
same,normalized growth,"locus YKL193C, strain SDS22, active compounds read low",0.912
same,normalized growth,"locus YKL203C, strain TOR2, active compounds read low",0.887
same,normalized growth,"locus YLR113W, strain HOG1, active compounds read low",0.771 (active)
same,normalized growth,"locus YLR133W, strain CKI1, active compounds read low",0.844
same,normalized growth,"locus YLR403W, strain SFP1, active compounds read low",0.863
same,normalized growth,"locus YML070W, strain DAK1, active compounds read low",0.857
same,normalized growth,"locus YMR001C, strain CDC5, active compounds read low",0.914
same,normalized growth,"locus YMR205C, strain PFK2 (second series), active compounds read low",0.854
same,normalized growth,"locus YMR277W, strain FCP1, active compounds read low",0.904
same,normalized growth,"locus YNL006W, strain LST8, active compounds read low",0.931
same,normalized growth,"locus YNL020C, strain ARK1, active compounds read low",0.814
same,normalized growth,"locus YNL161W, strain CBK1, active compounds read low",0.927
same,normalized growth,"locus YNL183C, strain NPR1, active compounds read low",0.784
same,normalized growth,"locus YNL207W, strain RIO2, active compounds read low",0.922
same,normalized growth,"locus YNL222W, strain SSU72, active compounds read low",0.921
same,normalized growth,"locus YNL307C, strain MCK1 (second series), active compounds read low",0.834
same,normalized growth,"locus YOL078W, strain AVO1, active compounds read low",0.911
same,normalized growth,"locus YOL136C, strain PFK27, active compounds read low",0.853
same,normalized growth,"locus YOR061W, strain CKA2, active compounds read low",0.877
same,normalized growth,"locus YOR119C, strain RIO1, active compounds read low",0.936
same,normalized growth,"locus YOR231W, strain MKK1, active compounds read low",0.845
same,normalized growth,"locus YOR329C, strain SCD5, active compounds read low",0.93
same,normalized growth,"locus YPL031C, strain PHO85, active compounds read low",0.837
same,normalized growth,"locus YPL153C, strain RAD53, active compounds read low",0.82
same,normalized growth,"locus YPL204W, strain HRR25, active compounds read low",0.837
same,normalized growth,"locus YPL209C, strain IPL1, active compounds read low",0.923
same,normalized growth,"locus YPL256C, strain CLN2, active compounds read low",0.757 (active)
same,normalized growth,"locus YPR025C, strain CCL1, active compounds read low",0.926
same,normalized growth,"locus YPR106W, strain ISR1, active compounds read low",0.915
same,normalized growth,"locus YPR111W, strain DBF20, active compounds read low",0.957
same,normalized growth,"strain NNK1, active compounds read low",0.897
same,normalized growth,"strain TSCII, active compounds read low",0.917
C[N+]1(C)CCOC(O)(c2ccc(-c3ccc(C4(O)C[N+](C)(C)CCO4)cc3)cc2)C1 (centres undefined),normalized growth,[1],1.09
same,normalized growth,[2],0.993
same,normalized growth,"locus YDR150W, strain NUM1, active compounds read low",0.99
same,normalized growth,[3],1.02
same,normalized growth,[4],1
same,normalized growth,"locus YGR078C, strain PAC10, active compounds read low",1.01
same,normalized growth,"locus YMR263W, strain SAP30, active compounds read low",1
same,normalized growth,[5],0.993
same,normalized growth,[6],1.05
same,normalized growth,[7],1
same,normalized growth,[8],1.01
same,normalized growth,[9],1
same,normalized growth,[10],1.02
same,normalized growth,[11],0.971
same,normalized growth,"locus YPL241C, strain CIN2, active compounds read low",1
